# Experimental data published in PubChem BioAssay (NCI).
# Compounds without any hit were thinned out: in the full panel of roughly 79,000, 15% have a hit. A number with no mark means an inactive call. Calls of active or inactive are those of the source. Cut-off read from the data, not from the text of the source: active = growth inhibition above about 70%; inactive = the rest.
# Columns and labels:
# [1] = NCI Yeast Anticancer Drug Screen. Data for the rad52 strain (AID 147);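 note: 0% = growth of vehicle-treated control cultures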; conditions: S. cerevisiae rad52 mutant growth inhibition, active compounds read high
# In short: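 Yeast strain carrying a DNA damage repair alteration was exposed to test compounds. Growth inhibition was measured relative to vehicle-treated controls.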
# [2] = NCI Yeast Anticancer Drug Screen. Data for the wt1 strain (AID 149);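 note: 0% = growth of vehicle-treated wt1 cultures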; conditions: S. cerevisiae wt1 strain (SPY 50644) growth inhibition, active compounds read high
# In short: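 Growth inhibition read against vehicle controls after compound exposure of the wt1 yeast strain.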
# [3] = NCI Yeast Anticancer Drug Screen. Data for the rad50EPP+ strain (AID 151);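 note: 0% = growth of vehicle-treated control cultures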; conditions: S. cerevisiae rad50 mutant strain, active compounds read high
# In short: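 Yeast strain carrying rad50 alteration (rad50EPP+) exposed to compounds; growth inhibition measured relative to vehicle-treated controls.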
# [4] = NCI Yeast Anticancer Drug Screen. Data for the mgt1 strain (AID 153); conditions: S. cerevisiae mgt1 mutant growth inhibition, active compounds read high
# In short: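 Yeast mgt1 strain (DNA repair/cell-cycle alteration panel) exposed to compounds; growth inhibition measured relative to vehicle-treated controls.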
# [5] = NCI Yeast Anticancer Drug Screen. Data for the rad50 strain (AID 155);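 note: 0% = growth of vehicle-only cultures of the same strain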; conditions: S. cerevisiae rad50 strain growth inhibition, active compounds read high
# In short: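 Readout: growth inhibition relative to vehicle-treated cultures. Compound exposure was carried out in a genetically defined yeast strain deficient in DNA damage repair.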
# [6] = NCI Yeast Anticancer Drug Screen. Data for the mec2-1 strain (AID 157); conditions: S. cerevisiae mec2-1 strain, active compounds read high
# In short: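 mec2-1 yeast strain, carrying an alteration in DNA damage repair or cell cycle control, was exposed to compounds; growth inhibition was measured relative to vehicle-treated controls.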
# [7] = NCI Yeast Anticancer Drug Screen. Data for the rad14 strain (AID 159);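 note: 0% = growth of vehicle-treated control cultures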; conditions: S. cerevisiae rad14 strain growth inhibition, active compounds read high
# In short: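 Growth inhibition vs vehicle controls; genetically altered yeast strain (DNA damage repair defect) treated with test compounds.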
# [8] = NCI Yeast Anticancer Drug Screen. Data for the sgs1 mgt1 strain (AID 161);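 note: 0% = growth of cultures given vehicle only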; conditions: S. cerevisiae sgs1 mgt1 strain, active compounds read high
# In short: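 Growth of a repair-deficient yeast mutant was monitored after compound treatment and expressed as inhibition relative to vehicle-treated cultures.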
# [9] = NCI Yeast Anticancer Drug Screen. Data for the CLN2oe strain (AID 163);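 note: 0% = growth of vehicle-only control cultures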; conditions: S. cerevisiae CLN2oe strain, active compounds read high
# In short: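 Yeast cells carrying a defined cell-cycle control alteration were exposed to test compounds. Growth inhibition was scored against vehicle-treated control cultures.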
# [10] = NCI Yeast Anticancer Drug Screen. Data for the cln2 rad14 strain (AID 165);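 note: 0% = growth equal to vehicle treated cultures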; conditions: S. cerevisiae cln2 rad14 strain, active compounds read high
# In short: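 Yeast carrying cln2 and rad14 alterations (cell cycle control and DNA damage repair) were exposed to compounds. Growth inhibition was measured against vehicle-treated controls.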
# [11] = NCI Yeast Anticancer Drug Screen. Data for the bub3 strain (AID 167); conditions: S. cerevisiae bub3 mutant strain, active compounds read high
# In short: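 Readout: yeast growth inhibition, expressed relative to vehicle-only wells. The test organism is a mutant strain from a panel with lesions in DNA repair or checkpoint genes.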
# [12] = NCI Yeast Anticancer Drug Screen. Data for the wt2 strain (AID 169);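 note: 0% = growth of vehicle-treated yeast cultures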; conditions: S. cerevisiae wt2 strain growth inhibition, active compounds read high
# In short: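 Yeast cells were exposed to test compounds, and growth inhibition was measured relative to vehicle-treated controls.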
# [13] = NCI Yeast Anticancer Drug Screen. Data for the mlh1 strain (AID 171);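 note: 0% = growth of vehicle-treated control cultures of the same strain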; conditions: S. cerevisiae mlh1 strain growth inhibition, active compounds read high
# In short: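 Yeast carrying a defined genetic alteration in DNA damage repair or cell cycle control were exposed to test compounds. Growth inhibition was measured relative to vehicle-treated controls.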
# [14] = NCI Yeast Anticancer Drug Screen. Data for the mlh1 rad18 strain (AID 175); conditions: S. cerevisiae mlh1 rad18 strain growth inhibition, active compounds read high
# In short: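 Growth inhibition of the yeast strain was measured after compound exposure and expressed relative to vehicle-treated controls. The strain carries defined defects in DNA damage repair.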
# [15] = NCI Yeast Anticancer Drug Screen. Data for the rad18 strain (AID 177); conditions: S. cerevisiae rad18 mutant growth inhibition, active compounds read high
# In short: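 Yeast carrying a defined DNA damage repair alteration were exposed to compounds. Growth inhibition was expressed relative to vehicle-treated controls.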
# [16] = NCI Yeast Anticancer Drug Screen. Data for the sgs1 strain (AID 173);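 note: 0% = growth of vehicle-only control cultures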; conditions: S. cerevisiae sgs1 mutant, active compounds read high
# In short: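 Yeast mutant strains carrying defined defects in DNA damage repair or cell cycle control were exposed to test compounds. Growth inhibition was scored against vehicle-treated controls.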
# [17] = at 5.0 µM (retest, dose inferred, filed as 0.5)
# [18] = at 50.0 µM (retest, dose inferred, filed as 5.0)
compound,measurement,setting,value
CCOC(=O)c1cc([N+](=O)[O-])cc([N+](=O)[O-])c1Sc1ncnc2nc[nH]c12,growth inhibition,[1]; at 1.2 µM,13%
same,growth inhibition,[1]; at 3.7 µM,2%
same,growth inhibition,[1]; at 11.0 µM,11%
same,growth inhibition,[1]; at 33.0 µM,62%
same,growth inhibition,[1]; at 100.0 µM,95% (active)
same,growth inhibition,[2]; at 1.2 µM,-29%
same,growth inhibition,[2]; at 3.7 µM,-44%
same,growth inhibition,[2]; at 11.0 µM,-32%
same,growth inhibition,[2]; at 33.0 µM,50%
same,growth inhibition,[2]; at 100.0 µM,97% (active)
same,growth inhibition,[3]; at 1.2 µM,-6%
same,growth inhibition,[3]; at 3.7 µM,-11%
same,growth inhibition,[3]; at 11.0 µM,13%
same,growth inhibition,[3]; at 33.0 µM,62%
same,growth inhibition,[3]; at 100.0 µM,82% (active)
same,growth inhibition,[4]; at 1.2 µM,-17%
same,growth inhibition,[4]; at 3.7 µM,-18%
same,growth inhibition,[4]; at 11.0 µM,-8%
same,growth inhibition,[4]; at 33.0 µM,83% (active)
same,growth inhibition,[4]; at 100.0 µM,98% (active)
same,growth inhibition,[5]; at 1.2 µM,-15%
same,growth inhibition,[5]; at 3.7 µM,-15%
same,growth inhibition,[5]; [17],36%
same,growth inhibition,[5]; at 11.0 µM,1%
same,growth inhibition,[5]; at 33.0 µM,68%
same,growth inhibition,[5]; [18],75% (active)
same,growth inhibition,[5]; at 50.0 µM,36%
same,growth inhibition,[5]; at 100.0 µM,96% (active)
same,growth inhibition,[6]; at 1.2 µM,-33%
same,growth inhibition,[6]; at 3.7 µM,-28%
same,growth inhibition,[6]; [17],22%
same,growth inhibition,[6]; at 11.0 µM,-2%
same,growth inhibition,[6]; at 33.0 µM,65%
same,growth inhibition,[6]; [18],69%
same,growth inhibition,[6]; at 50.0 µM,60%
same,growth inhibition,[6]; at 100.0 µM,97% (active)
same,growth inhibition,[7]; at 1.2 µM,-30%
same,growth inhibition,[7]; at 3.7 µM,-21%
same,growth inhibition,[7]; at 11.0 µM,-9%
same,growth inhibition,[7]; at 33.0 µM,66%
same,growth inhibition,[7]; at 100.0 µM,97% (active)
same,growth inhibition,[8]; [17],52%
same,growth inhibition,[8]; [18],75% (active)
same,growth inhibition,[8]; at 50.0 µM,62%
same,growth inhibition,[9]; at 1.2 µM,-19%
same,growth inhibition,[9]; at 3.7 µM,-33%
same,growth inhibition,[9]; at 11.0 µM,-23%
same,growth inhibition,[9]; at 33.0 µM,54%
same,growth inhibition,[9]; at 100.0 µM,97% (active)
same,growth inhibition,[10]; [17],5%
same,growth inhibition,[10]; [18],-16%
same,growth inhibition,[10]; at 50.0 µM,77.2% (active)
same,growth inhibition,[11]; at 1.2 µM,-26%
same,growth inhibition,[11]; at 3.7 µM,-12%
same,growth inhibition,[11]; [17],38%
same,growth inhibition,[11]; at 11.0 µM,-11%
same,growth inhibition,[11]; at 33.0 µM,70% (active)
same,growth inhibition,[11]; [18],70% (active)
same,growth inhibition,[11]; at 50.0 µM,59.5%
same,growth inhibition,[11]; at 100.0 µM,96% (active)
same,growth inhibition,[12]; at 1.2 µM,-29%
same,growth inhibition,[12]; at 3.7 µM,-22%
same,growth inhibition,[12]; at 11.0 µM,-24%
same,growth inhibition,[12]; at 33.0 µM,18%
same,growth inhibition,[12]; at 100.0 µM,96% (active)
same,growth inhibition,[13]; at 1.2 µM,-31%
same,growth inhibition,[13]; at 3.7 µM,2%
same,growth inhibition,[13]; at 11.0 µM,2%
same,growth inhibition,[13]; at 33.0 µM,85% (active)
same,growth inhibition,[13]; at 100.0 µM,97% (active)
same,growth inhibition,[14]; [17],42%
same,growth inhibition,[14]; [18],89% (active)
same,growth inhibition,[14]; at 50.0 µM,78.5% (active)
same,growth inhibition,[15]; at 1.2 µM,-18%
same,growth inhibition,[15]; at 3.7 µM,-7%
same,growth inhibition,[15]; at 11.0 µM,28%
same,growth inhibition,[15]; at 33.0 µM,81% (active)
same,growth inhibition,[15]; at 100.0 µM,97% (active)
O=C1C2C(C(=O)N1c1ccc(OCc3ccccc3)cc1)C1c3ccccc3C2C2CCCCN21 (stereo unspecified),growth inhibition,[1]; at 1.2 µM,-3%
same,growth inhibition,[1]; at 3.7 µM,1%
same,growth inhibition,[1]; at 11.0 µM,3%
same,growth inhibition,[1]; at 33.0 µM,12%
same,growth inhibition,[1]; at 100.0 µM,79% (active)
same,growth inhibition,[2]; at 1.2 µM,-6%
same,growth inhibition,[2]; at 3.7 µM,-7%
same,growth inhibition,[2]; at 11.0 µM,-10%
same,growth inhibition,[2]; at 33.0 µM,-10%
same,growth inhibition,[2]; at 100.0 µM,75% (active)
same,growth inhibition,[3]; at 1.2 µM,-1%
same,growth inhibition,[3]; at 3.7 µM,4%
same,growth inhibition,[3]; at 11.0 µM,0%
same,growth inhibition,[3]; at 33.0 µM,1%
same,growth inhibition,[3]; at 100.0 µM,6%
same,growth inhibition,[4]; at 1.2 µM,4%
same,growth inhibition,[4]; at 3.7 µM,4%
same,growth inhibition,[4]; at 11.0 µM,-11%
same,growth inhibition,[4]; at 33.0 µM,2%
same,growth inhibition,[4]; at 100.0 µM,95% (active)
same,growth inhibition,[5]; at 1.2 µM,3%
same,growth inhibition,[5]; at 3.7 µM,11%
same,growth inhibition,[5]; [17],3%
same,growth inhibition,[5]; at 11.0 µM,13%
same,growth inhibition,[5]; at 33.0 µM,41%
same,growth inhibition,[5]; [18],50%
same,growth inhibition,[5]; at 50.0 µM,80.8% (active)
same,growth inhibition,[5]; at 100.0 µM,94% (active)
same,growth inhibition,[6]; at 1.2 µM,-7%
same,growth inhibition,[6]; at 3.7 µM,-6%
same,growth inhibition,[6]; [17],-5%
same,growth inhibition,[6]; at 11.0 µM,-6%
same,growth inhibition,[6]; at 33.0 µM,2%
same,growth inhibition,[6]; [18],19%
same,growth inhibition,[6]; at 50.0 µM,-8.75%
same,growth inhibition,[6]; at 100.0 µM,93% (active)
same,growth inhibition,[7]; at 1.2 µM,-2%
same,growth inhibition,[7]; at 3.7 µM,3%
same,growth inhibition,[7]; at 11.0 µM,4%
same,growth inhibition,[7]; at 33.0 µM,35%
same,growth inhibition,[7]; at 100.0 µM,97% (active)
same,growth inhibition,[8]; [17],1%
same,growth inhibition,[8]; [18],61%
same,growth inhibition,[8]; at 50.0 µM,90.7% (active)
same,growth inhibition,[10]; [17],-14%
same,growth inhibition,[10]; [18],-15%
same,growth inhibition,[10]; at 50.0 µM,4.85%
same,growth inhibition,[11]; at 1.2 µM,-4%
same,growth inhibition,[11]; at 3.7 µM,-8%
same,growth inhibition,[11]; [17],-5%
same,growth inhibition,[11]; at 11.0 µM,-1%
same,growth inhibition,[11]; at 33.0 µM,23%
same,growth inhibition,[11]; [18],47%
same,growth inhibition,[11]; at 50.0 µM,83.3% (active)
same,growth inhibition,[11]; at 100.0 µM,88% (active)
same,growth inhibition,[12]; at 1.2 µM,-3%
same,growth inhibition,[12]; at 3.7 µM,-4%
same,growth inhibition,[12]; at 11.0 µM,-6%
same,growth inhibition,[12]; at 33.0 µM,18%
same,growth inhibition,[12]; at 100.0 µM,94% (active)
same,growth inhibition,[13]; at 1.2 µM,1%
same,growth inhibition,[13]; at 3.7 µM,4%
same,growth inhibition,[13]; at 11.0 µM,0%
same,growth inhibition,[13]; at 33.0 µM,28%
same,growth inhibition,[13]; at 100.0 µM,95% (active)
same,growth inhibition,[16]; at 1.2 µM,-2%
same,growth inhibition,[16]; at 3.7 µM,-1%
same,growth inhibition,[16]; at 11.0 µM,-2%
same,growth inhibition,[16]; at 33.0 µM,19%
same,growth inhibition,[16]; at 100.0 µM,94% (active)
same,growth inhibition,[14]; [17],-6%
same,growth inhibition,[14]; [18],69%
same,growth inhibition,[14]; at 50.0 µM,90.9% (active)
same,growth inhibition,[15]; at 1.2 µM,-3%
same,growth inhibition,[15]; at 3.7 µM,12%
same,growth inhibition,[15]; at 11.0 µM,8%
same,growth inhibition,[15]; at 33.0 µM,24%
same,growth inhibition,[15]; at 100.0 µM,81% (active)
